Screens deposited in PubChem BioAssay by National Center for Advancing Translational Sciences (NCATS).
KDM4E inh = inhibitors of human JMJD2E histone demethylase. B2RXH2. JMJD2E catalytic domain, FDH-coupled NADH fluorescence (FDH is formaldehyde dehydrogenase). Potency, µM (highest dose often 57.1 µM), without a hit: at the top dose activity change, negative = inhibition, usual class: inhibitors. hit rate 1.6% among 230,000; active = well fitted inhibition curve with a large enough effect, not every such curve was filed as active; inconclusive = small, poorly fitted or top-dose-only effect, or another doubt; inactive = no such curve, though single readings can be large or run the other way;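 also: potency is read from the fitted curve at half-maximal effect; 0% = wells with enzyme and -100% = buffer wells without enzyme; nearly all actives have a fitted effect of over 50% in size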
HttQ103 aggreg = inhibitors of mutant huntingtin aggregate formation in PC12 cells | PC12 HttQ103-GFP aggregates, Acumen cytometry, 40 h | Potency, µM (highest dose often 46.1 µM), for inactives: at the highest dose activity change, negative = inhibition, most hits filed as inhibitors | hit rate 1.1% among 220,000; also: potency is read from the fitted curve at half-maximal effect; % is scaled to controls: 0 for no effect and ±100 for the full control effect; nearly all actives have a fitted effect of over 60% in size
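Inducible Q103 Huntingtin exon 1–GFP PC12 line, 1500 cells/well in phenol red free DMEM with 5% equine and 5% calf serum. Tebufenozide 100 nM induced expression; compounds titrated; aggregates quantified by cytometry.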
RGS12 GoLoco inh = RGS12 GoLoco-Gai1 interaction inhibition. P63096. hit rate 0.44% among 230,000. Gai1:RGS12 GoLoco peptide FP, rhodamine, 10 min. Potency, µM (series often up to 61.6 µM), without a hit: top-dose activity, negative = inhibition, hits mostly inhibitors. AID 880; active = well fitted inhibition curve with a large enough effect, not every such curve was filed as active; inactive = no such curve, though single readings can be large or run the other way; also: potency is read from the fitted curve at half-maximal effect; % is scaled to controls: 0 for no effect and ±100 for the full control effect; nearly all actives have a fitted effect of over 30% in size
Target sequence (P63096 whole entry, looked up): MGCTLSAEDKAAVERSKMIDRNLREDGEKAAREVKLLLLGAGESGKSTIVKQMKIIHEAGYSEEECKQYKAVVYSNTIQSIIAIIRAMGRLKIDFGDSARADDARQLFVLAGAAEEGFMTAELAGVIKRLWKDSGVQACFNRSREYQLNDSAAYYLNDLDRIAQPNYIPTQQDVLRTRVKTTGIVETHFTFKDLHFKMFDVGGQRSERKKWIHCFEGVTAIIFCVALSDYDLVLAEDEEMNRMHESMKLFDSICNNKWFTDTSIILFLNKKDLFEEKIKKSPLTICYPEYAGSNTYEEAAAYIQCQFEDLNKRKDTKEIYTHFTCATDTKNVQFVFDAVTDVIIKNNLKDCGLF
HTT cytoprotect = Huntington cell model cytoprotection by ATP luminescence. PC12 HTT-Q103 induced, cytoprotection, ATP luminescence, 40 h. Potency, µM (titrated, usually from 56.4 µM), for inactives: cytoprotection (ATP increase), usual class: activators. hit rate 0.14% among 230,000. AID 1471; also: potency is read from the fitted curve at half-maximal effect; % of control where 0% means no effect; nearly all actives have a fitted effect of over 45% in size
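Quantitative HTS on tebufenozide-induced (100 nM) PC12 cells expressing HTTQ103 exon 1–GFP; compounds tested as a concentration series; survival measured via cellular ATP.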
VDR inhibitor = inhibitors of human vitamin D receptor | P11473 | VDR-SRC2-3 peptide fluorescence polarization, 2 h | Potency, µM, without a hit: max response, negative = inhibition, actives largely listed as inhibitors | hit rate 0.93% among 400,000 | AID 504847; also: potency is read from the fitted curve at half-maximal effect; % is scaled to controls: 0 for no effect and ±100 for the full control effect
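Reagent solutions, kept cold and dark, are dispensed first; compounds are then pinned in at 23 nl, plates briefly spun, and incubated 2 h at ambient temperature. Inhibition of VDR–SRC2-3 peptide binding is read by fluorescence polarization.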
FBPA coupling cs = counter-screen for Giardia aldolase inhibitors: coupling enzyme system; coupling enzyme system counterscreen, AmpLite Red fluorescence; AID 2472; hit rate 0.67% among 290,000; activity change, negative = inhibition, % at 58.2 µM, hits read low; in the data active = activity change below about -30%; also: % is scaled to controls: 0 for no effect and ±100 for the full control effect
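Compounds tested against the coupling enzymes alone at 57.5 uM final; readout was AmpLite Red fluorescence (525/598 nm) after 20 min at RT.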
An asterisk follows results filed as active; [ ] = remark or other dose. Compounds with a hit are over-represented: about 2.3% of the library has one in this group of screens. Unless noted, calls follow the shape of the dose curve; as a rule, active = well fitted curve in the direction sought with a large enough effect; inconclusive = small, poorly fitted or top-dose-only effect, or another doubt; inactive = no such curve, though single readings can be large; an effect the other way counts as inactive or inconclusive.

`COc1ccc(C(=O)OCC[N+]2(C)CCCCC2)cc1` gave KDM4E inh -9%, HttQ103 aggreg 11%, RGS12 GoLoco inh 13µM*, HTT cytoprotect -14%, VDR inhibitor -24% and FBPA coupling cs 1.
O=C(NCCNc1ccc([N+](=O)[O-])cc1)c1cccc(Br)c1 was read as KDM4E inh -6%, HttQ103 aggreg 10%, RGS12 GoLoco inh 13%, VDR inhibitor -20% and FBPA coupling cs -1.
Screening Fc1ccc(Nc2ccnc(-c3ccoc3)n2)cc1 returned RGS12 GoLoco inh 41%, HTT cytoprotect 1%, VDR inhibitor 25µM* and FBPA coupling cs -2.
Screening Cc1ccc(N/C(N)=N/c2nc(C)cc(N3CCCCC3)n2)c(C)c1 returned KDM4E inh 9%, HttQ103 aggreg 13µM*, RGS12 GoLoco inh 3%, HTT cytoprotect -44%, VDR inhibitor 3% and FBPA coupling cs 3.
`COc1ccc(-c2nnc(NC(=O)c3ccccc3[N+](=O)[O-])s2)c(OC)c1` gave VDR inhibitor 6% and FBPA coupling cs 1.
Screening O=[N+]([O-])c1cccc(SSc2cccc([N+](=O)[O-])c2)c1 returned VDR inhibitor 4µM*.
Cn1nnc2c(NCc3ccccc3)ncnc21 was read as VDR inhibitor 0%.
`CC(C)NCc1c(O)c(Br)cc2oc3c(c12)CCCC3` gave KDM4E inh -9%, HttQ103 aggreg -17%, RGS12 GoLoco inh 5.6µM*, HTT cytoprotect 4%[10 µM], VDR inhibitor inconclusive and FBPA coupling cs -4.
NC(=O)CC[C@H](NC(=O)c1ccc(F)cc1)C(=O)OCC(=O)NCc1ccc(F)cc1 was read as KDM4E inh 11%, HttQ103 aggreg 1%, RGS12 GoLoco inh 3%, HTT cytoprotect 1%, VDR inhibitor 71µM* and FBPA coupling cs 2.
Screening Fc1ccc(C(CCCn2nnc(-c3cccnc3)n2)c2ccc(F)cc2)cc1 returned KDM4E inh 0%, HttQ103 aggreg 13µM*, RGS12 GoLoco inh 6%, HTT cytoprotect -92%, VDR inhibitor -11% and FBPA coupling cs 0.
COc1ccc(Cn2c(SCc3cc(C)ccc3C)nc3cc(OC)c(OC)cc3c2=N)cc1 was read as KDM4E inh 3%, HttQ103 aggreg 3.2µM*, RGS12 GoLoco inh -1%, HTT cytoprotect -74%[10 µM], VDR inhibitor 6% and FBPA coupling cs -3.
For COc1ccc(-n2c(NC(=O)c3ccco3)c(C#N)c3nc4ccccc4nc32)cc1 the results were KDM4E inh 3%, HttQ103 aggreg 13%, RGS12 GoLoco inh 44%, HTT cytoprotect -12%, VDR inhibitor -19% and FBPA coupling cs -52*.
For c1ccn(-c2ncnc3sc4c(c23)CCCC4)c1 the results were KDM4E inh 1%, HttQ103 aggreg -6%, RGS12 GoLoco inh 0%, HTT cytoprotect 10%[10 µM], VDR inhibitor -10% and FBPA coupling cs 3.
Screening COc1c2c(cc3c1C(CC(O)Cc1ccccc1)N(C)CC3)OCO2 (stereo unspecified) returned VDR inhibitor -1% and FBPA coupling cs -3.
Screening CCOC(=O)C1CCCN(CCC(=O)Nc2ccc(OC)cc2OC)C1 (stereo unspecified) returned VDR inhibitor 2%.
For CC[n+]1ccccc1/C=C/c1ccc(N(C)C)cc1 the results were KDM4E inh -13%, HttQ103 aggreg 2.8µM*, RGS12 GoLoco inh 153%, HTT cytoprotect -79%, VDR inhibitor -23% and FBPA coupling cs 0.
CCOCCCNC(=O)c1cc2c(=O)[nH]c3ccccc3c2n1C was read as VDR inhibitor -7%.
O=C(Cn1nc(-c2ccccc2)nc(Cc2ccccc2)c1=O)Nc1ccc(Cl)cc1 was read as VDR inhibitor 18%.
Screening CCCCCCCCCCCCCC[N+](C)(C)Cc1ccccc1 returned HttQ103 aggreg 25µM*, HTT cytoprotect -99% and VDR inhibitor 1%.
For CC1(C)CCN2CCC(C)(C)c3c(O)ccc1c32 the results were VDR inhibitor inconclusive and FBPA coupling cs -30*.
